About 970 (81%) of roughly 1,200 compounds were called active. The rule behind the calls is not given here. So high a share suggests a set chosen from earlier hits. Only a sample is shown. Potency and affinity values are given separately. Non-standard residues stand in square brackets, D forms with d. Residues, ends and D or L forms follow the SMILES beside them. *: point of attachment. Ac5c = NC1(C(=O)O)CCCC1; Cbz = O=C(OCc1ccccc1)*
What follows are molecules tested against Transforming acidic coiled-coil-containing protein 3 (Homo sapiens) (UniProt Q9Y6A5) (assay: ARNT/TACC3 interaction disruptors, potency, confirmation, biochemical, AlphaScreen, cherry-picked samples (AID 651703;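 note: TACC3 partner is the GST-tagged E629A mutant dimer; hits lower the signal meaning they disrupt ARNT binding to TACC3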)). Details: AlphaScreen His-ARNT PAS-B / GST-TACC3 binding, luminescence; series mostly up to 68 µM.

outcome, inactive:
COc1ccc(-c2nc(CN3CCC(C(=O)NC4CCCc5ccccc54)CC3)c(C)o2)cc1OC (stereo not drawn)
O=C(C[C@@H]1CC[C@H](NC(=O)CN2CCOCC2)[C@H](CO)O1)NCCc1ccncc1
CN(C)S(=O)(=O)N1CCN(S(=O)(=O)c2ccc(F)cc2)CC1
Cc1nnc(NC(=O)CSc2nnc(CNC(=O)c3ccc(F)cc3)o2)s1
COc1ccc2cc1Oc1ccc(cc1)C[C@H]1c3cc(c(OC)cc3CCN1C)Oc1c(OC)c(OC)cc3c1[C@@H](C2)N(C)CC3
CCC(C(=O)Nc1ncn[nH]1)(C(F)(F)F)C(F)(F)F
CC(=O)c1cccc(NC(=O)N2CCCC2C(=O)NCc2ccccc2)c1 (stereo not drawn)
COc1ccc(/C(C)=N\NC(=O)CSc2nnc(C)s2)cc1
O=C(NCC1CC1)c1cc(-c2ccccc2)on1
NS(=O)(=O)c1ccc(CCNC(=O)c2ccc3c(c2)OCO3)cc1
O=C(NCCCO)c1cc(-c2ccccc2)on1
Oc1c(Br)cccc1/C=N/c1ncn[nH]1
Cn1c(=NC(=O)c2cnccn2)sc2ccccc21
O=C1NC[C@H](c2ccccc2)OC(=O)[C@H](Cc2ccc(F)cc2)CC/C=C/C[C@@H]1CC(=O)N(CCO)Cc1ccccc1
COc1ccc(Nc2nc(N)nc(CN3CCOCC3)n2)cc1
Fc1ccc(/C=N/Nc2ncnc3nc[nH]c23)cc1F
CCn1c(Cc2ccccc2)nnc1SCC(=O)Nc1ccc(N)cc1
COCCNC(=O)Cn1cc(C(=O)c2cccs2)c2ccccc21
C[C@H]1CCCCO[C@H](CN(C)C(=O)Nc2ccc(F)cc2)[C@@H](C)CN([C@@H](C)CO)C(=O)c2cc(NS(=O)(=O)c3ccc(Cl)cc3)ccc2O1
CC(OC(=O)Cc1c(F)cccc1Cl)C(=O)NC1(C#N)CCCCC1 (stereo not drawn)
Nc1ccc(C(=O)Nc2ccc3c(O)cc(S(=O)(=O)O)cc3c2)cc1
Cc1cc2c(NC(=O)CC(C)(C)CC(=O)O)cccc2nn1
O=C(O)c1ccc(Br)c(S(=O)(=O)N2CCCC2)c1
CCN1CCN(c2ccc(NC(=O)c3cccc(S(=O)(=O)N4CCCC4)c3)cc2)CC1
COc1cc(/C=N/NC(=O)CCN2CCN(c3ccccc3)CC2)cc(OC)c1OC
O=C(Nc1cn2ccccc2n1)c1cc(-c2ccccc2)on1
COC(=O)c1[nH]c2ccc(C)cc2c1NC(=O)c1ccccc1[N+](=O)[O-]
CC(NC(=O)COC(=O)c1ccc([N+](=O)[O-])o1)c1ccccc1 (stereo not drawn)
O=C(NC1CCc2ccccc2C1)c1cc(-c2ccccc2)on1 (stereo not drawn)
Cc1ccccc1Oc1nc(-c2ccccn2)nc2ccccc12
CCOC(=O)CC(NC(=O)Cc1ccc(F)cc1)c1ccccc1Cl (stereo not drawn)
COc1cc(C2Nc3ccccc3C(=O)N2NS(C)(=O)=O)c([N+](=O)[O-])cc1OC (stereo not drawn)
NC1=NN=C(N2N=C(c3ccccc3)CC2(O)C(F)(F)F)n2ncnc2C1 (stereo not drawn)
O=C1C=C(O)c2cccc(O)c2C1=O
CCc1c(C)sc(NC(=O)C2CC(c3c(F)cccc3Cl)=NO2)c1C#N (stereo not drawn)
CC[C@]1(O)CC2CN(CCc3c([nH]c4ccccc34)[C@@](C(=O)OC)(c3cc4c(cc3OC)N(C=O)[C@H]3[C@@](O)(C(=O)OC)[C@H](OC(C)=O)[C@]5(CC)C=CCN6CC[C@]43[C@@H]65)C2)C1 (stereo partly drawn)
COc1ccccc1C(=O)Nc1ccccc1N1CCCCC1
O=C(C[C@H]1C=C[C@@H](NC(=O)Nc2ccccc2)[C@@H](CO)O1)NCc1ccccn1
Cc1ccc(N(C)S(=O)(=O)c2cccc(C(=O)Oc3ccc4c(C)cc(=O)oc4c3)c2)cc1
Cc1ccc(S(=O)(=O)Cn2nnnc2C(c2ccccc2)N2CCN(c3ccccc3)CC2)cc1 (stereo not drawn)
O=C(NC1Cc2ccccc2C1)[C@H]1N[C@H]2c3cccc(=O)n3C[C@H]2[C@@H]1CO
Cc1[nH]n(-c2ccccc2)c(=O)c1C(c1ccc(C(=O)O)cc1)c1c(C)[nH]n(-c2ccccc2)c1=O
Cc1[nH]n(-c2ccccc2)c(=O)c1C(c1ccc(O)c([N+](=O)[O-])c1)c1c(C)[nH]n(-c2ccccc2)c1=O
COc1ccc(CCNC(=O)C23CCC(C)(C(=O)C2Br)C3(C)C)cc1OC (stereo not drawn)
Cn1c(CCNC(=O)c2ccc(Cl)c(Cl)c2)nnc1SCc1ccc(Cl)c(Cl)c1
O=C(c1cc(-c2ccccc2)on1)N1CCN(c2ccncc2)CC1
O=C(C1=C(O)C(=O)N(Cc2ccccc2)C1c1ccncc1)c1ccco1 (stereo not drawn)
COc1cc(Cc2nccc3cc(OC)c(OC)cc23)c(S(=O)(=O)O)cc1OC
CC=Cc1ccc2n(c1=O)C[C@H]1[C@H](CO)[C@@H](C(=O)NC3CCC3)[C@@H]2N1S(=O)(=O)c1cn(C)cn1 (mixture of isomers)
Cc1cc(C)c(C(N)=O)c(Nc2cccc3ccccc23)n1
COc1ccc(Nc2nnc(-c3ccc(C(N)=O)cc3)c3ccccc23)cc1
C[C@@H]1CN([C@@H](C)CO)C(=O)c2cc(NS(=O)(=O)c3cccs3)ccc2O[C@H]1CN(C)CC1CCCCC1
COc1ccc(-c2cnc3c(c2)C(=O)N([C@@H](C)CO)C[C@@H](C)[C@@H](CN(C)Cc2cccnc2)O3)cc1
C/C(=C\C(=O)c1ccccc1)Nc1ccc(N2CCOCC2)cc1
CCCc1nnc(NS(=O)(=O)c2ccc(C)cc2)o1
Cc1ccc(S(=O)(=O)n2nc(C)c(C#N)c2N)cc1
COC(=O)c1c(N)n(-c2ccc(NC(C)=O)cc2)c2nc3ccccc3nc12
CC(C)C#Cc1ccc2c(c1)O[C@@H](CN(C)C(=O)CN(C)C)[C@@H](C)CN([C@@H](C)CO)S2(=O)=O
CC(C)NC(=O)N(C)C[C@H]1OCCCC[C@H](C)Oc2ccc(NC(=O)Nc3ccccc3)cc2C(=O)N([C@H](C)CO)C[C@@H]1C
C[C@@H]1CCCCO[C@H](CN(C)Cc2ccncc2)[C@H](C)CN([C@H](C)CO)C(=O)c2cc(NC(=O)C3CCCCC3)ccc2O1
COc1ccc(NC(=O)Nc2ccc3c(c2)C(=O)N([C@H](C)CO)C[C@@H](C)[C@@H](CN(C)C(=O)CCC(F)(F)F)OCCCC[C@H](C)O3)cc1
CC(C)NC(=O)Nc1ccc2c(c1)C(=O)N([C@H](C)CO)C[C@H](C)[C@@H](CN(C)C(=O)Cc1ccccc1)OCCCC[C@H](C)O2
CN(C)C(=O)c1cccc(-c2ccc3c(c2)[C@@H]2[C@@H](CCN2C(=O)c2cccnc2)[C@@H](CO)N3)c1
O=C(C[C@H]1C=C[C@H](NS(=O)(=O)c2ccc(F)cc2)[C@H](CO)O1)N1CCN(c2ccccc2)CC1
C[C@H](CO)N1C[C@H](C)[C@@H](CN(C)Cc2ccccn2)Oc2ncc(C#CC3(O)CCCC3)cc2C1=O
COc1ccc(OC)c(-n2nnnc2SCC(=O)Nc2ccccc2OC)c1
CC(=O)N(C)C1=C(O)c2ccccc2C(=O)C1=O
O=C(Nc1ccc2c(c1)OCO2)c1ccc2c(c1)OCO2
COc1ccc(OC)c2nc3c(C(=O)NCCN(C)C)cccc3nc12
CN(C)CCNC(=O)c1cc(-c2ccccc2)on1
CCn1cc(/C=C2/SC(=S)NC2=O)c(C)n1
Nc1ccc2nn(-c3ccc(F)cc3)nc2c1
Cc1ccc(CNC(=O)c2cc(-c3ccccc3)on2)cc1
COc1ccc(C2=C(C)CC(C)(C)NC2=O)cc1OC
O=c1ccc(-c2ccc(S(=O)(=O)Nc3ccc(F)cc3)s2)n[nH]1
CCCCNC(=O)c1cc(-c2ccccc2)on1
O=C(NCCN1CCCCC1)c1cc(-c2ccccc2)on1
O=C(NCc1ccccc1)c1cc(-c2ccccc2)on1
Cn1c(NC(=O)c2cc(-c3ccccc3)on2)nc2ccccc21
O=C(Nc1ncc2ccccc2n1)c1cc(-c2ccccc2)on1
O=c1c(C=NCCCn2ccnc2)c(-c2ccccc2)[nH]n1-c1nc2ccccc2s1
Cc1[nH][nH]c(=O)c1C(c1ccc(O)c(Br)c1)c1c(C)[nH][nH]c1=O
Cc1[nH][nH]c(=O)c1C(c1ccc(Br)cc1)c1c(C)[nH][nH]c1=O
Cc1[nH][nH]c(=O)c1C(c1ccc(Cl)cc1)c1c(C)[nH][nH]c1=O
O=C(C[C@@H]1CC[C@H](NC(=O)Nc2cc(F)ccc2F)[C@@H](CO)O1)Nc1ccc(-c2ccccc2)cc1
COc1cc(C2C(C#N)=C(N)Oc3n[nH]c(C)c32)ccc1OC(=O)c1ccccc1 (stereo not drawn)
COC(=O)C1(NC(=O)CNC(=O)OCc2ccccc2)CCCC1 (Cbz-Gly-[Ac5c]-OMe)
Cn1c(N)c(C(=O)c2cc(-c3ccccn3)nc3ccccc23)c(=O)[nH]c1=O
CCN(CC)CCCNc1nc2ccccc2c2[nH]c3ccc(OC)cc3c12
Cc1c(NC(=O)c2cccnc2C(=O)O)cccc1C(=O)O
N#Cc1ccc(CC(=O)c2ccccc2)[nH]c1=O
C[C@H](CO)N1C[C@H](C)[C@H](CN(C)Cc2cccnc2)Oc2cc(C#CCN(C)C)ccc2S1(=O)=O
C[C@@H]1CN([C@H](C)CO)S(=O)(=O)c2ccc(C#Cc3ccccn3)cc2O[C@@H]1CN(C)C(=O)C1CC1
